Screening results as filed in PubChem BioAssay.
Sampled rows, rich in hits. Any-hit rate of the full collection: about 19%.
TDP1 cell noCPT = qHTS for Inhibitors of human tyrosyl-DNA phosphodiesterase 1 (TDP1): qHTS in cells in absence of CPT. DT40 Tdp1-/- hTDP1 cells, no CPT, ATP luminescence, 48 h. Potency, µM (titrated, usually from 46.2 µM), for inactives: at the top dose activity change, negative = growth inhibition, usual class: inhibitors. hit rate 15% among 420,000; also: nearly all actives have a fitted effect of over 55% in size
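No-CPT arm: Tdp1-/-;hTDP1 DT40 cells (400/well) plus compounds, incubated ≥48 hr at 37 °C. Readout CellTiter-Glo luminescence.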
KB-V1 MDR tox = kills drug-selected multidrug resistant KB-V1 cells; KB-V1 MDR cells viability, CellTiter-Glo, 72 h; Potency, µM (top dose mostly 46.1 µM), actives largely listed as cytotoxic; hit rate 3.4% among 400,000; also: nearly all actives have a fitted effect of over 60% in size
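Readout: CellTiter-Glo luminescence, 10 min after addition. Cells: KB-V1 MDR subline, 72 h at 37 degrees C with compound. Analysis: corrected, normalized data fitted to concentration-effect curves.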
DT40 TDP1 CPT = growth inhibition of DT40 Tdp1-/-;hTDP1 cells with camptothecin (screen for TDP1 inhibitors); chicken DT40 Tdp1-/-;hTDP1 cells + 20 nM CPT, ATP luminescence, 48 h; Potency, µM (titrated, usually from 46.2 µM), without a hit: top-dose activity change, negative = growth inhibition, hits mostly inhibitors; hit rate 12% among 420,000; AID 686979; also: nearly all actives have a fitted effect of over 55% in size
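Chicken DT40 Tdp1-/- cells stably complemented with human TDP1 were seeded at 400 cells/well in medium containing 20 nM camptothecin, exposed to pin-transferred compounds, and grown at 37 °C for at least 48 hr. Viability was read as ATP luminescence.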
HT1080NT lethal = kills 2HG-producing HT-1080-NT fibrosarcoma cells; hit rate 1.6% among 360,000; HT-1080-NT fibrosarcoma viability, CellTiter-Glo ATP luminescence, 48 h; Potency, µM (doses to about 46.1 µM), for inactives: top-dose activity, negative = less viability, actives largely listed as cytotoxic; AID 686970;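 also: NT is the 2HG producing partner of a matched IDH1 knockdown line; 0% = DMSO-treated cells and -100% = media-only wells without cells; nearly all actives have a fitted effect of over 55% in size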
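Read-out is CellTiter-Glo luminescence after 10 minutes at room temperature, following 48 hours' compound treatment of HT-1080-NT cells (750 cells/well, RPMI, 5% FBS, 37 degrees C).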
KB-3-1 cytotox = kills parental KB-3-1 adenocarcinoma cells; KB-3-1 viability, CellTiter-Glo ATP luminescence, 72 h; Potency, µM (highest dose often 46.1 µM), hits mostly cytotoxic; hit rate 1.4% among 400,000; also: nearly all actives have a fitted effect of over 60% in size
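72 h, 37 °C compound treatment of KB-3-1 parental cells; CellTiter-Glo added, 10 min, luminescence read. Data corrected against DMSO-only plates and normalized before curve fitting.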
HT1080 IDH1KD tx = HT-1080 IDH1 knockdown cell toxicity (counter line); Potency, µM (series often up to 46.1 µM), for inactives: top-dose activity, negative = toxicity, usual class: cytotoxic; AID 686971; hit rate 2% among 360,000; HT-1080 IDH1 knockdown viability, ATP luminescence, 48 h;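 also: 0% = DMSO wells and -100% = cell-free medium wells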
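IDH1KD HT-1080 cells, 750/well, RPMI + 5% FBS; compound pinned after 2 h settling; 48 h, 37 °C; CellTiter-Glo luminescence; % activity normalised to DMSO and no-cell wells; curves fitted, classed by r2 and efficacy.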
* hit, by the source's call; i = inactive; ? = inconclusive; . = no result shown; [ ] = remark or other dose. Calls follow the shape of the dose curve; as a rule, active = well fitted curve in the direction sought with a large enough effect; inconclusive = small, poorly fitted or top-dose-only effect, or another doubt; inactive = no such curve, though single readings can be large; an effect the other way counts as inactive or inconclusive. Unless noted, % is scaled to controls: 0 for no effect and ±100 for the full control effect; potency is read from the fitted curve at half-maximal effect.

SMILES	TDP1 cell noCPT	KB-V1 MDR tox	DT40 TDP1 CPT	HT1080NT lethal	KB-3-1 cytotox	HT1080 IDH1KD tx
O=C(CN1CCN(c2ccc(C(F)(F)F)cn2)CC1)Nc1ccc2c(c1)OCO2	?	i	-25.5%	17.2%	i	17.7%
O=C(CCCn1nnc(-c2cccnc2)n1)c1ccc(F)cc1	?	?	?	0.8%	i	1.5%
N=C(N)SCc1ccc(Cl)c2ccccc12	?	23.1µM*	?	-13.5%	i	-8.8%
CCOC(=O)c1cc(C)n(CC2CCC(C(=O)Nc3cccc(C)c3)CC2)c1C (stereo not given)	?	.	18.4µM*	.	.	.
CC1(C)CC(=O)C2=C(C1)Oc1nc3ccccc3cc1C2C(C#N)C#N (stereo not given)	4.11µM*	?	2.91µM*	18.4µM*	20.6µM*	23.1µM*
O=C(N/N=C/c1cn(-c2ccccc2)nc1-c1cc2ccccc2o1)c1ccccc1Br	14.6µM*	?	4.61µM*	?	?	11.6µM*
CCCCCCCCCCCCCCCC[n+]1cccc2ccccc21	0.231µM*	23.1µM*	0.411µM*	6.51µM*	?	8.2µM*
COc1cccc(NS(=O)(=O)c2ccc3[nH]cc(C(=O)NC4CC4)c(=O)c3c2)c1	?	?	-27.0%	?	?	?
CS(=O)(=O)N1CCc2cc(C(=O)NCc3ccccc3)ccc21	-26.4%	?	-7.9%	.	i	.
Cn1cc(S(=O)(=O)NC[C@H]2O[C@@H](n3ccc(=O)[nH]c3=O)[C@H](O)[C@@H]2O)cn1	-1.2%	i	14.2%	5.8%	i	11.1%
COc1ccc(OC)c(NC(=O)Cn2cc(C#N)c3cc(Br)ccc32)c1	-25.0%	i	?	-15.4%	i	-17.5%
Cc1ccc(C(=O)OCC(=O)NC2CCCC2)cc1	-1.3%	i	1.4%	7.1%	i	0.0%
Cc1[nH]c2ccccc2c1C1(O)C(=O)N(C(C)C)c2ccccc21 (stereo not given)	-5.0%	i	-7.1%	-0.7%	i	0.2%
CCOC(=O)C1CCN(C(=O)Cn2nc(C)n3nc(-c4ccc(CC)cc4)cc3c2=O)CC1	?	i	?	9.7%	i	0.4%
CC(C)c1cnc2c(c1SCC(=O)c1ccc(Cl)cc1)c(=O)n(C)c(=O)n2C	23.1µM*	.	18.4µM*	.	.	.
COc1ccc(NC(=O)Cn2c(=O)oc3cc(S(=O)(=O)N4CCCC4)ccc32)c(OC)c1	?	i	?	-11.2%	i	0.9%
Cc1ccc(-c2nc3c(C)cccn3c2Nc2ccccc2C)s1	?	i	20.6µM*	.	i	.
CCCN1CCN(CCCNC(=O)c2cc3c(s2)-c2ccccc2OC3)CC1	?	?	?	23.1µM*	i	?
CCOc1ccc(C(=O)NCC(=O)N2CCN(C/C=C/c3ccccc3)CC2)cc1OCC	16.4µM*	?	?	1.8%	i	0.6%
Oc1ccccc1/C=N/Nc1ccnc(SCc2ccccc2)n1	0.082µM*	?	0.0651µM*	-31.6%	i	?
O=C(Nc1ccccc1)C1CCCN(C(=O)c2ccc(Cl)cc2)C1 (stereo not given)	?	?	?	-20.7%	i	-23.7%
COc1ccc(NC(=O)COc2cccc(-n3cnnn3)c2)cc1Cl	-4.9%	i	?	?	i	-18.2%
COc1cccc(NS(=O)(=O)c2ccc3[nH]cc(C(=O)NC4CCCCC4)c(=O)c3c2)c1	18.4µM*	?	18.4µM*	.	i	.
Cc1ncc2c(c1CNS(=O)(=O)N(C)C)CCN(C(=O)/C=C/c1ccccc1F)C2	-12.7%	.	12.6%[9.04 µM]	.	.	.
CC(OC(=O)CCN1C(=O)C2CC=CCC2C1=O)C(=O)c1ccc(F)cc1 (stereo not given)	10.4%	i	3.1%	10.3%	i	11.5%
SMILES	TDP1 cell noCPT	KB-V1 MDR tox	DT40 TDP1 CPT	HT1080NT lethal	KB-3-1 cytotox	HT1080 IDH1KD tx
Cc1cccn2c(Nc3ccccc3)c(-c3ccc(N4CCOCC4)cc3)nc12	5.8µM*	i	?	.	i	.
Cc1ccc(S(=O)(=O)N2CCOCC2)cc1NC(=O)COC(=O)/C=C/c1ccco1	?	i	-17.4%	-1.7%	?	-5.2%
CCCCCCCCCCCCN1[C@@H](CC(=O)O)c2cc(F)ccc2S1(=O)=O	2.6%	?	?	-0.7%	i	-11.2%
O=C(Nc1cccc(F)c1)C1CCCN(C(=O)c2ccc(Cl)cc2)C1 (stereo not given)	18.4µM*	?	20.6µM*	-5.6%[9.24 µM]	?	-0.1%
Oc1ccccc1C=NNC(=S)NN=Cc1ccccc1O	4.61µM*	?	5.17µM*	?	?	?
Cc1cccc(N2CCN(C(=O)c3ccc4nc(N5CCC(C)CC5)sc4c3)CC2)c1C	16.4µM*	?	20.6µM*	.	?	.
CCC(C)[C@H]1CNC(=S)N1CCc1cc(C(F)(F)F)cc(C(F)(F)F)c1 (stereo not given in full)	20.6µM*	i	?	-2.8%	i	-2.3%
O=C(C[n+]1cc(-c2ccccc2)n2c1CCC2)Nc1nc(-c2ccccc2)cs1	23.1µM*	i	?	0.1%	16.4µM*	-10.2%
Cc1ccc(S(=O)(=O)N2CCOCC2)cc1C(=O)N(C)CCOc1ccc(Cl)cc1	16.4µM*	?	?	?	?	-21.9%
CCOc1ccc(-n2c(-c3ccc(OC)cc3)c[n+]3c2CCCCC3)cc1	0.0291µM*	i	0.206µM*	?	2.06µM*	3.66µM*
Cc1ccc(-c2noc(C3CCCN(C(=O)c4c(F)cccc4F)C3)n2)cc1 (stereo not given)	20.6µM*	16.4µM*	?	-3.3%	i	-29.5%
CC1=C(c2ccccc2)CCC1=O	3.9%	?	1.9%	10.1%	i	5.2%
CC(=O)Oc1cc2c(cc1Cl)C1(CC(c3ccccc3Cl)O2)CC(C)(C)NC(=S)N1 (stereo not given)	2.59µM*	?	3.26µM*	16.4µM*	i	23.1µM*
Oc1c(C(c2ccccc2Cl)N2CCC(O)CC2)sc2nc(-c3ccco3)nn12 (stereo not given)	?	i	1.9%	.	i	.
